For 38 compounds, AC50 and outcome results are on record in PubChem BioAssay (EPA / NIEHS).

Each structure is given as a SMILES string. Values joined by “and” are separate entries in the source; they are usually repeats but may differ in a detail not shown here. Equal values may be shown once. Inconclusive results are not listed. More than one record can exist for a structure, and the calls need not agree. Active and inactive are the calls of the source. How the source made its calls, unless noted: active means hit-call score of the fitted dose curve at least 0.9, where 1 is the maximum; inconclusive means response in the unintended direction; inactive means score below 0.9.

Nuclear receptor subfamily 1 group I member 2 (Homo sapiens), sequence (O75469 whole entry, looked up): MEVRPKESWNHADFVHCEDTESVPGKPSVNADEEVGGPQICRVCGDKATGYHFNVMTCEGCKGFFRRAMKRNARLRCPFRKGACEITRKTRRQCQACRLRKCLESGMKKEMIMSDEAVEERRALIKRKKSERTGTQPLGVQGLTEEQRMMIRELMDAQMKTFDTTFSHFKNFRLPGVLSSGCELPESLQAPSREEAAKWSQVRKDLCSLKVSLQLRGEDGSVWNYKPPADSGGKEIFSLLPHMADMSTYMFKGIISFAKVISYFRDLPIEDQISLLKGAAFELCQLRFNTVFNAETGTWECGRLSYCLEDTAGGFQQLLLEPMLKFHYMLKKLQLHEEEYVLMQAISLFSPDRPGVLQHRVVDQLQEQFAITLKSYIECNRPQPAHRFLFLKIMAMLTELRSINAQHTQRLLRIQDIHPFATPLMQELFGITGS

Read-out in one test: not listed separately
Briefly: BSK_3C_Proliferation: Cell Proliferation Assessment in the BioMAP Diversity Plus: 3C Assay (AID 2283006; active means hit-call score of the fitted dose curve at least 0.9, where 1 is the maximum; inactive means score below 0.9;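 on AC50: potency may reflect either rise or fall in cell number versus DMSO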). To be noted: primary human endothelial cells (HUVEC). The method in brief: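 Human umbilical vein endothelial cells were grown sub-confluent and exposed to chemical for 48 h, then fixed with 10% TCA and stained with 0.1% sulforhodamine B; absorbance at 560 nm gave relative cell number, fitted bidirectionally against DMSO baseline.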
For `CCOP(=S)(Oc1ccc([N+](=O)[O-])cc1)c1ccccc1` (stereo not drawn), the AC50 (commonly the concentration giving half of the maximal activity seen) was 13.5 µM (active).

Take `COP(=O)(O)OC`: the outcome was inactive.

Take `C=CC(=O)OCC(F)(F)C(F)F`: the AC50 is 30 µM (active) and 36 µM (active).

For `O=C(O)C(F)(OC(F)(F)C(F)(F)C(F)(F)F)C(F)(F)F` (stereo not drawn), the AC50 is 0.22 µM (active) and the outcome was inactive.

Take `O=P(OCC(Br)CBr)(OCC(Br)CBr)OCC(Br)CBr` (stereo not drawn): the concentration at half-maximal activity (AC50) is 11.9 µM (active).

Take `N#Cc1cc([N+](=O)[O-])ccc1N`: the outcome was inactive.

For `O=c1ssc(Cl)c1Cl`, the concentration at half-maximal activity (AC50) is 1.45 µM (active).

Consider `CCOC(=O)c1ccccc1C(=O)OCC`, for which the result was inactive.

In the case of `CCOP(=S)(OCC)SCSc1ccc(Cl)cc1`, the AC50 is 11.8 µM (active).

For the compound `OCC(F)(F)OC(F)(F)C(F)(F)OC(F)(F)C(F)(F)OC(F)(F)CO`, the half-maximal activity concentration (AC50) was 5.95 µM (active) and 35.3 µM (active).

Take `COP(N)(=S)OC`: the result was inactive.

With `CC(C)(C)c1ccc(O)cc1`, the outcome was inactive.

Consider `FC(F)(F)C(F)(C(F)(F)F)C(F)(F)C(F)(F)CC1CO1` (stereo not drawn), for which the result was inactive.

In the case of `COCCOCCO`, the outcome was inactive.

Consider `OCC1CO1` (stereo not drawn), for which the result was inactive.

`CCCCC(CC)COC(=O)c1c(Br)c(Br)c(Br)c(Br)c1C(=O)OCC(CC)CCCC` (stereo not drawn): the result was inactive.

Take `ClC(Cl)(Cl)c1ccccc1`: the result was inactive.

With `C=CC(=O)OCC(CC)(COC(=O)C=C)COC(=O)C=C`, the AC50 is 1.7 µM (active).

As for `CCOc1ccc(C(C)(C)COCc2cccc(Oc3ccccc3)c2)cc1`, the half-maximal activity concentration (AC50) is 0.697 µM (active).

For `CCOS(=O)(=O)OCC`, the outcome was inactive.

As to `c1ccc(OP(Oc2ccccc2)Oc2ccccc2)cc1`, the result was inactive.

With `ClC(Cl)c1ccccc1`, the result was inactive.

Regarding `Nc1ccc([N+](=O)[O-])cc1Cl`, the outcome was inactive.

`Cc1ccc(O)cc1C`: the result was inactive.

In another test the target is Peroxisome proliferator-activated receptor gamma (Homo sapiens) (UniProt P37231). Briefly: ATG_PPARg_TRANS: Attagene TRANS-FACTORIAL HepG2 Assay for human Peroxisome Proliferator-activated Receptor-gamma (PPARg) (AID 2283007).
Peroxisome proliferator-activated receptor gamma (Homo sapiens), sequence (P37231 whole entry, looked up): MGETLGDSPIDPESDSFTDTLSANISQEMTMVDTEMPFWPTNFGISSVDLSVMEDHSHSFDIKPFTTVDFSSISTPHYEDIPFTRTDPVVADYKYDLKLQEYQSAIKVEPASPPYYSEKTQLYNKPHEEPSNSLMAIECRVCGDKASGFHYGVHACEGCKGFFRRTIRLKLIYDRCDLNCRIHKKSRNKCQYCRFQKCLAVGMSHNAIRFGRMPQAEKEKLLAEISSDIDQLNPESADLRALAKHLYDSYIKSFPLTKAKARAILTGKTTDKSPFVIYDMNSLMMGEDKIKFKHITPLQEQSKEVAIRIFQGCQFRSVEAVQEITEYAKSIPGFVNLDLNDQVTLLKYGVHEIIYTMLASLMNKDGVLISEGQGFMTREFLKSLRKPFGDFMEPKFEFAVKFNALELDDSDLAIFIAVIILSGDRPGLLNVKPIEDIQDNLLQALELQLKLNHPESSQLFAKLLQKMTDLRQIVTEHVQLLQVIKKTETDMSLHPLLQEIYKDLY
Settings: not given
An outline of the steps: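 HepG2 cells transiently transfected with multiplexed GAL4-UAS reporter units and exogenous chimeric NR-Gal4 proteins; reporter mRNA quantified after 24 h compound exposure by RT-PCR, fluorescent labelling, HpaI digestion and capillary electrophoresis; gain-of-signal fitted versus DMSO baseline.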
With `CCOP(=S)(Oc1ccc([N+](=O)[O-])cc1)c1ccccc1` (stereo not drawn), the call was inactive.

For the compound `COP(=O)(O)OC`, the call was inactive.

As to `C=CC(=O)OCC(F)(F)C(F)F`, the concentration at half-maximal activity (AC50) is 3.8 µM (active).

For `O=C(O)C(F)(OC(F)(F)C(F)(F)C(F)(F)F)C(F)(F)F` (stereo not drawn), the AC50 is 102 µM (active) and the compound was called inactive.

Turning to `O=P(OCC(Br)CBr)(OCC(Br)CBr)OCC(Br)CBr` (stereo not drawn), the AC50 was 2.68 µM (active).

On to `CC(O)C#N` (stereo not drawn), for which the call was inactive.

For the compound `O=NN1CCCC1`, the outcome was inactive.

Regarding `N#Cc1cc([N+](=O)[O-])ccc1N`, the call was inactive.

With `O=c1ssc(Cl)c1Cl`, the AC50 is 33.4 µM (active).

Turning to `CCOP(=S)(OCC)SCSc1ccc(Cl)cc1`, the compound was classed as inactive.

For the compound `OCC(F)(F)OC(F)(F)C(F)(F)OC(F)(F)C(F)(F)OC(F)(F)CO`, the compound was called inactive.

On to `COC(N)=O`, for which the compound was classed as inactive.

Regarding `CC(C)(C)c1ccc(O)cc1`, the compound was classed as inactive.

Regarding `FC(F)(F)C(F)(C(F)(F)F)C(F)(F)C(F)(F)CC1CO1` (stereo not drawn), the call was inactive.

As to `C/C(=N\NC(=O)Nc1cc(F)cc(F)c1)c1ncccc1C(=O)O`, the outcome was inactive.

For the compound `O=C(CBr)OCc1ccccc1`, the compound was called inactive.

For the compound `Clc1ccc(Oc2ccccc2)cc1`, the compound was called inactive.

As for `CCCCOCC1CO1` (stereo not drawn), the outcome was inactive.

As for `OCC1CO1` (stereo not drawn), the compound was called inactive.

For the compound `CCCCC(CC)COC(=O)c1c(Br)c(Br)c(Br)c(Br)c1C(=O)OCC(CC)CCCC` (stereo not drawn), the compound was called inactive.

For `Oc1ccc(I)cc1`, the outcome was inactive.

Turning to `NNC(N)=S`, the compound was called inactive.

On to `CC(C)CBr`, for which the compound was classed as inactive.

As for `CC1=C(C(=O)Nc2ccccc2)S(=O)(=O)CCO1`, the AC50 is 1.9 µM (active).

As for `C=CC(=O)OCC(CC)(COC(=O)C=C)COC(=O)C=C`, the AC50 was 24.3 µM (active).

As to `O=S(=O)(c1ccc(O)cc1)c1ccc(O)cc1`, the AC50 is 22.4 µM (active).

In the case of `CCOc1ccc(C(C)(C)COCc2cccc(Oc3ccccc3)c2)cc1`, the result was inactive.

`c1ccc(OP(Oc2ccccc2)Oc2ccccc2)cc1`: the compound was classed as inactive.

As for `Nc1ccc([N+](=O)[O-])cc1Cl`, the result was inactive.

Regarding `C=C(C)C(=O)OCC1CO1` (stereo not drawn), the outcome was inactive.

In the case of `Cc1ccc(O)cc1C`, the result was inactive.

A further test addresses Nuclear receptor subfamily 1 group I member 2 (Homo sapiens) (UniProt O75469). Briefly: ATG_PXR_TRANS: Attagene TRANS-FACTORIAL HepG2 Assay for human Pregnane X Receptor (PXR) (AID 2283008).
Settings: not given
The method in brief:
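Measures mRNA induction of a GAL4-UAS-driven reporter in human HepG2 cells transiently expressing PXR fused to Gal4, following 24 h treatment. DMSO served as negative control and baseline.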
With `CCOP(=S)(Oc1ccc([N+](=O)[O-])cc1)c1ccccc1` (stereo not drawn), the concentration at half-maximal activity (AC50) was 1.2 µM (active).

`O=P(OCC(Br)CBr)(OCC(Br)CBr)OCC(Br)CBr` (stereo not drawn): the AC50 was 0.224 µM (active).

With `O=NN1CCCC1`, the compound was classed as inactive.

For the compound `N#Cc1cc([N+](=O)[O-])ccc1N`, the compound was classed as inactive.

For `Cc1cc(C)c(C(=O)P(=O)(c2ccccc2)c2ccccc2)c(C)c1`, the AC50 is 0.0576 µM (active).

Regarding `O=c1ssc(Cl)c1Cl`, the compound was called inactive.

Turning to `CCOC(=O)c1ccccc1C(=O)OCC`, the compound was called inactive.

Turning to `OCC(F)(F)OC(F)(F)C(F)(F)OC(F)(F)C(F)(F)OC(F)(F)CO`, the outcome was inactive.

Consider `COP(N)(=S)OC`, for which the call was inactive.

`C/C(=N\NC(=O)Nc1cc(F)cc(F)c1)c1ncccc1C(=O)O`: the result was inactive.

`Clc1ccc(Oc2ccccc2)cc1`: the compound was called inactive.

On to `CCCCC(CC)COC(=O)c1c(Br)c(Br)c(Br)c(Br)c1C(=O)OCC(CC)CCCC` (stereo not drawn), for which the outcome was inactive.

As to `CC1=C(C(=O)Nc2ccccc2)S(=O)(=O)CCO1`, the compound was classed as inactive.

For the compound `C=CC(=O)OCC(CC)(COC(=O)C=C)COC(=O)C=C`, the half-maximal activity concentration (AC50) was 0.793 µM (active).

For `CCOc1ccc(C(C)(C)COCc2cccc(Oc3ccccc3)c2)cc1`, the AC50 is 4.88 µM (active).

Turning to `Nc1ccc([N+](=O)[O-])cc1Cl`, the outcome was inactive.
